Assay outcomes: PubChem BioAssay, National Center for Advancing Translational Sciences (NCATS)
Rab9 promoter act – activators of Rab9 promoter; 320,000 compounds, 2.8% hits; Huh7 Rab9 promoter-luciferase reporter, luminescence, 24 h; Potency, µM (highest dose often 9.22 µM), hits mostly activators; AID 485297; also: nearly all actives have a fitted effect of over 60% in size
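Rab9 promoter-driven luciferase in stably transfected Huh7 cells; 1500 cells/well rested 2 h, exposed to compound in DMSO for 24 h at 37 °C, 5% CO2. Luminescence read 10 min after adding luciferase reagent at ambient temperature.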
NPC1 prom act – NPC1 promoter activation | Huh7 NPC1 promoter luciferase reporter, 24 h | Potency, µM (top dose mostly 9.22 µM), most hits filed as activators | 320,000 compounds, 2.4% hits; also: nearly all actives have a fitted effect of over 60% in size
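Huh7 reporter cells (NPC1 promoter driving luciferase) are dosed with compound for 24 h at 37 °C, 5% CO2; luciferase detection reagent is then added and luminescence measured after 10 min at ambient temperature.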
ELG1 repair inh – ELG1-dependent DNA repair inhibition; 330,000 compounds, 2.3% hits; HEK293T ELG1-luciferase reporter, luminescence, 16 h; DNA damage induced by 5-fluorouridine; Potency, µM (series often up to 46.1 µM), hits mostly inhibitors; also: nearly all actives have a fitted effect of over 55% in size
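DMSO vehicle served as the neutral condition. Each well held 2,000 cells given 5-fluorouridine plus compound; after 16 hr at 37 °C/5% CO2, ONE-Glo was added and luciferase measured 30 min later.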
ELG1 genotoxic – genotoxicity induction in ELG1-luciferase HEK293T cells; HEK293T ELG1-luciferase reporter, luminescence, 16 h; 330,000 compounds, 1.3% hits; Potency, µM (top dose mostly 46 µM), hits mostly activators; also: nearly all actives have a fitted effect of over 60% in size
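Reporter readout depends on ELG1 protein level, which increases with genetic stress. After 16 hr compound exposure at 37 °C, luciferase activity was quantified using ONE-Glo.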
SMN2 splice up – increases expression of the SMN2 splice variant | Potency, µM (series often up to 46.1 µM), most hits filed as activators | HEK293 SMN2-luciferase splicing reporter, luminescence, 30-36 h | AID 1458 | 210,000 compounds, 2.8% hits; also: nearly all actives have a fitted effect of over 55% in size
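qHTS luciferase splicing reporter: luminescence rises when SMN2 exon 7 is included in transfected HEK293 cells. Compound exposure lasted 30-36 h at 37C, with 4.5 mM final sodium butyrate as control, followed by a ONE-Glo read.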
FLuc counter – firefly luciferase modulation, counter-screen for miR-21 project. P08659. purified FLuc, Km substrates, luminescence inhibition. Potency, µM (series often up to 57.5 µM), actives largely listed as inhibitors. 360,000 compounds, 6.9% hits. AID 588342; also: nearly all actives have a fitted effect of over 55% in size
Target sequence (P08659 whole entry, looked up): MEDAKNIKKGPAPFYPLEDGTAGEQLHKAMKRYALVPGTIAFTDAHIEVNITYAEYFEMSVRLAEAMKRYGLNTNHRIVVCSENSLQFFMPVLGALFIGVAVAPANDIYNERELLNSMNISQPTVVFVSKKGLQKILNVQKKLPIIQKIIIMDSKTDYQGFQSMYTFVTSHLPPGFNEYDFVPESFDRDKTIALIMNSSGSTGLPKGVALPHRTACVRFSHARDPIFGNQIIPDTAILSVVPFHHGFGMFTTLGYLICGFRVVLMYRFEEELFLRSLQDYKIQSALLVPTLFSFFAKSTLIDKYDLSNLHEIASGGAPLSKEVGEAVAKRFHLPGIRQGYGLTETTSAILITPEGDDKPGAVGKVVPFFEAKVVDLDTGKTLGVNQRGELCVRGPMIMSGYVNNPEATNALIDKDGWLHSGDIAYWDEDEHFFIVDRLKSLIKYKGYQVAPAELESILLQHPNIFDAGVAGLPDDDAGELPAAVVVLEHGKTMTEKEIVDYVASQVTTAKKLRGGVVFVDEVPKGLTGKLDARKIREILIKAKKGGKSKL
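Biochemical qHTS of compounds, final roughly 60 µM downward over six points, against 10 nM purified firefly luciferase using Km concentrations of substrates (10 uM D-luciferin, 10 uM ATP) in Tris acetate pH 7.5 buffer; luminescence output.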
Each line names hits and unclear results; the compound was inactive in the other large screens. The list is not random: actives were taken first. Their share in the collection is about 9.4%. Calls follow the shape of the dose curve; as a rule, active = well fitted curve in the direction sought with a large enough effect; inconclusive = small, poorly fitted or top-dose-only effect, or another doubt; inactive = no such curve, though single readings can be large; an effect the other way counts as inactive or inconclusive.

COC(=O)Cn1ncc(N(C)Cc2ccccc2)c(Cl)c1=O	Rab9 promoter act inconclusive, NPC1 prom act 2.5µM, ELG1 repair inh inconclusive, ELG1 genotoxic inconclusive, FLuc counter 12µM (no result: SMN2 splice up)
O=c1[nH]c2cc3c(cc2cc1CN(Cc1cccs1)Cc1nnnn1Cc1ccco1)OCCO3	ELG1 repair inh inconclusive, FLuc counter inconclusive
O=C1/C(=N\S(=O)(=O)c2cccs2)C([n+]2cccc(Cc3ccccc3)c2)=C([O-])c2ccccc21	ELG1 repair inh 2.31µM (no result: SMN2 splice up)
Cc1ccc(Nc2ncnc3c2cnn3-c2ccccc2)c(C)c1	FLuc counter 19µM (no result: Rab9 promoter act, NPC1 prom act, ELG1 repair inh, ELG1 genotoxic, SMN2 splice up)
O=Cc1cn(-c2ccccc2)nc1-c1ccccc1	ELG1 repair inh inconclusive, FLuc counter 12µM (no result: SMN2 splice up)
CCOC(=O)c1cnc2c(OC)cccc2c1N1CCN(c2ccccc2F)CC1	none (no result: Rab9 promoter act, NPC1 prom act, ELG1 repair inh, ELG1 genotoxic)
COC(=O)Cc1[nH]n(-c2nc3ccccc3s2)c(=O)c1C(C)=Nc1ccc(C)cc1	FLuc counter inconclusive
Cc1ccc(-c2cc(C(=O)Nc3ccc(S(=O)(=O)Nc4nc(C)cc(C)n4)cc3)c3ccccc3n2)cc1	SMN2 splice up 14µM, FLuc counter 17µM
COC(=O)c1ccccc1NC(=O)N1CCC(N2CCN(Cc3ccc(F)cc3)C(=O)C2=O)CC1	none (no result: Rab9 promoter act, NPC1 prom act, ELG1 repair inh, ELG1 genotoxic, SMN2 splice up)
CCOC(=O)c1ccc(NC(=O)CSc2nnc(CNc3ccc(C)cc3)n2C)cc1	ELG1 repair inh inconclusive
N#Cc1nc(-c2ccc(F)cc2)oc1NCCCn1ccnc1	none
COc1ccc(CN=C2NN=C(c3ccccc3)CS2)cc1	Rab9 promoter act inconclusive, SMN2 splice up inconclusive, FLuc counter 27µM
Brc1cc2c(cc1/C=N/Nc1nc3ccccc3s1)OCO2	Rab9 promoter act inconclusive, NPC1 prom act inconclusive, ELG1 repair inh inconclusive, ELG1 genotoxic 18.4µM, SMN2 splice up inconclusive
Cc1cc(N2CCC(C(=O)N3CCN(c4cccc(C)c4C)CC3)CC2)n2ncnc2n1	ELG1 repair inh 21µM
C[C@H](CO)N1C[C@H](C)[C@@H](CN(C)S(=O)(=O)c2cccs2)Oc2ccc(NS(=O)(=O)c3ccc(F)cc3)cc2C1=O	ELG1 repair inh 6.5µM (no result: Rab9 promoter act, NPC1 prom act, SMN2 splice up, FLuc counter)
CN1CCN(c2ccc(NC(=O)c3cc4ccccc4o3)cc2)CC1	Rab9 promoter act 3.5µM, NPC1 prom act 1.6µM, ELG1 repair inh inconclusive, ELG1 genotoxic 10µM, FLuc counter 6µM (no result: SMN2 splice up)
CC(C)(C)c1nc2sc3c(c2c(=O)o1)CCCC3	ELG1 repair inh inconclusive
O=[N+]([O-])c1ccc(Cl)c(S(=O)(=O)Nc2cccc(-c3ccc(N4CCCC4)nn3)c2)c1	ELG1 repair inh inconclusive, FLuc counter 15µM (no result: SMN2 splice up)
CCC(=O)Nc1ccc2c(c1)OCCO2	ELG1 repair inh inconclusive
CCc1ccccc1NC(=O)Nc1cc(C(=O)NCc2cccc(F)c2)ccc1N1CCCC1	none (no result: Rab9 promoter act, NPC1 prom act, ELG1 repair inh, ELG1 genotoxic, SMN2 splice up)
O=C(Nc1ccc2c(c1)OCCO2)c1coc2ccccc2c1=O	ELG1 repair inh inconclusive, ELG1 genotoxic inconclusive, FLuc counter 0.76µM
Cc1ccc(Nc2nnc(SCC(=O)NCCN3C(=O)CSC3=O)s2)cc1C	NPC1 prom act inconclusive, ELG1 repair inh inconclusive, ELG1 genotoxic inconclusive, FLuc counter 1.69µM (no result: SMN2 splice up)
COc1ccccc1CNC(=O)C(CC(C)C)N1Cc2ccccc2C1=O (centres undefined)	none (no result: Rab9 promoter act, NPC1 prom act, ELG1 repair inh, ELG1 genotoxic, SMN2 splice up)
COc1ccc2ncc(S(=O)(=O)c3ccccc3)c(N3CCN(c4ccccc4)CC3)c2c1	ELG1 repair inh 16µM
CN(CC(=O)Nc1ccc(F)cc1)C(=O)c1ccc2ccccc2n1	none (no result: SMN2 splice up)
O=S1(=O)c2ccccc2N(Cc2ccccc2)c2ccccc21	none (no result: Rab9 promoter act, NPC1 prom act, ELG1 repair inh, ELG1 genotoxic, SMN2 splice up)
